# Compound activity as filed in PubChem BioAssay.
# A549 viability = A549 cytotoxicity, counter-screen for Nrf2 inhibitors; A549 ARE-Fluc cells, CellTiter-Fluor viability, 18-24 h; AID 504648; Potency, µM (titrated, usually from 46 µM), inactives show at the highest dose activity change, negative = cytotoxicity, hits mostly inhibitors; hit rate 0.16% among 390,000; note: potency is the fitted concentration of half-maximal effect
#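 Cytotoxicity counterscreen: CellTiter-Fluor fluorescence was measured in A549 ARE_Fluc cells after 18-24 h of compound exposure in a concentration series. The subsequent BugLite luminescent read reports ARE-luciferase activity.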
# Giardia kill = kills Giardia lamblia; AID 540267; Giardia lamblia trophozoite viability; activity change, % at 7.66 µM, hits read low; hit rate 0.15% among 340,000; in the data active = activity change below about -80%; inconclusive = between about -30% and that limit;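 note: parasites exposed to compound for two days anaerobically before the ATP read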
#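 Compounds were tested on trophozoites seeded at 100 cells/well and held 48 hrs at 37 deg C anaerobically. An ATP-based luminescent kit measured the remaining live cells.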
# PI4K2A block = blocks human PI4K2A kinase activity | activity change, negative = inhibition, % at 76.9 µM | Q9BTU6 | AID 1346378 | hit rate 0.13% among 420,000 | purified PI4K2A, ADP-Glo luminescence, 1 h; active compounds read low; in the data active = activity change below about -50%; inconclusive = mostly about -30% to -49%;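 note: -100% = wells without enzyme as full effect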
# Target sequence (Q9BTU6 whole entry, looked up): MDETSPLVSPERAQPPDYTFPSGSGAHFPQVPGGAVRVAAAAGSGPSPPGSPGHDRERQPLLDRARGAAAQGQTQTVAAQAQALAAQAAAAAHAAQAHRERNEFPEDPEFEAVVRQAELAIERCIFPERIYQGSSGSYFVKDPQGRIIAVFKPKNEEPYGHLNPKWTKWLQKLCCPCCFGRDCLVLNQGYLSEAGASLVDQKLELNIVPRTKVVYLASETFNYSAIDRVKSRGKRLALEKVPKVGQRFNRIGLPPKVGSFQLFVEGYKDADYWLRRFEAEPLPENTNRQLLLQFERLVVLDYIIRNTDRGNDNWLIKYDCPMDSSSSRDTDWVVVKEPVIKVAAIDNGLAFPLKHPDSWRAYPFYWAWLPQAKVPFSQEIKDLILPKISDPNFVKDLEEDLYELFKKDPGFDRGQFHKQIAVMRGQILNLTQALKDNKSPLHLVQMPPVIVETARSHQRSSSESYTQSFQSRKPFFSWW
#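 In this quantitative HTS, ADP production by PI4K2A was quantified luminescently after 1 h at ambient temperature; 100 microM adenosine served as plate-quality control.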
# KB-V1 MDR tox = kills drug-selected multidrug resistant KB-V1 cells; hit rate 3.4% among 400,000; Potency, µM (doses to about 46.1 µM), usual class: cytotoxic; AID 1347076; KB-V1 MDR cells viability, CellTiter-Glo, 72 h; note: potency is the fitted concentration of half-maximal effect; nearly all actives have a fitted effect of over 60% in size
#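 KB-V1, DMEM (no phenol red) + 10% FBS; cpd pin-transferred, titration series; 72 h, 37 degrees C; CellTiter-Glo, luminescence. Data normalized, curve-fit.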
# Nrf2 inh = inhibitors of Nrf2 signaling; A549 ARE-Fluc reporter, luciferase luminescence, 18-24 h; hit rate 2.1% among 360,000; Potency, µM (top dose mostly 46 µM), for inactives: at the highest dose activity change, negative = inhibition, usual class: inhibitors; note: potency is the fitted concentration of half-maximal effect; nearly all actives have a fitted effect of over 60% in size
#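 A549 ARE_Fluc cells, 5000/well, 5% FBS OPTI-MEM; compounds in dose-response, 18-24 h at 37 °C/5% CO2; CellTiter-Fluor viability read (Ex 405/Em 525), then BugLite luciferase luminescence = Nrf2 activity.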
# KB-3-1 cytotox = KB-3-1 parental cell cytotoxicity; KB-3-1 viability, CellTiter-Glo ATP luminescence, 72 h; Potency, µM (top dose mostly 46.1 µM), hits mostly cytotoxic; hit rate 1.4% among 400,000; note: potency is the fitted concentration of half-maximal effect; nearly all actives have a fitted effect of over 60% in size
#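 Cytotoxicity measured as CellTiter-Glo luminescence after 72 h at 37 C. Compound titrations were pinned onto drug-naive KB-3-1 parental adenocarcinoma cells grown in DMEM with 10% FBS, and normalized data fitted to concentration-response curves.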
# * marks the source's active call; other numbers are inactive results; i = inactive; u = inconclusive; x = no result given; ! = a repeat was not active; [ ] = remark or other dose. Rows were chosen to be rich in hits. Some 5.7% of all compounds tested hit in one or more screens of this group. Unless noted, calls come from the whole dose curve; as a rule, active = well fitted curve in the direction sought with a large enough effect; inconclusive = small, poorly fitted or top-dose-only effect, or another doubt; inactive = no such curve, though single readings can be large; an effect the other way counts as inactive or inconclusive. Unless noted, % is set by controls: 0 for no effect and ±100 for the full control effect.
SMILES,A549 viability,Giardia kill,PI4K2A block,KB-V1 MDR tox,Nrf2 inh,KB-3-1 cytotox
Cn1c(=O)c2c(nc(NCc3ccco3)n2CC(O)COc2ccccc2)n(C)c1=O (centres undefined),-11%,-1,-7,2.6µM*,-17%,u
COc1cc(NC(=O)NC2CCCCN(Cc3cccc(Cl)c3)C2=O)cc(OC)c1 (centres undefined),x,x,3,x,x,x
COc1ccc(CNc2ncnc3sccc23)cc1OC,1%,-2,9,16µM*,10µM*,u
CCOC(=O)c1ccc(N2C(=O)c3n[nH]c(-c4ccco4)c3C2c2ccc(C(=O)OC)cc2)cc1 (centres undefined),-20%,x,3,u,u,u
CC(C)Cn1c(N)c(C(=O)COC(=O)c2ccc(Br)cc2)c(=O)n(C)c1=O,-16%,0,1,i,u,15µM*
c1ccc(-n2cnc3cc(NCc4ccco4)ccc32)cc1,0%,-11,1,u,u,23µM*
CCOC(=O)N1CCC(Nc2nc3ccccc3n3nnnc23)CC1,-1%,-15,-6,2.3µM*,u,i
Brc1ccc(-c2nn3c(-c4ccco4)nnc3s2)o1,-6%,-5,-3,16µM*,-8%,u
O=C(CSc1nc2ccccc2c(=O)n1-c1ccc(Cl)cc1)NNC(=S)Nc1ccccc1,x,x,2,x,x,x
Cc1ccc(-c2nnc(N3CCN(c4ccccn4)CC3)c3ccccc23)cc1,u,11,-4,u,23µM*,u
Cc1ccc(S(=O)(=O)N2CCN(c3nc(-c4ccco4)nc4ccccc34)CC2)cc1,1%,x,x,x,-21%,x
CC(C)(C)N1CC(c2nc3ccccc3n2Cc2ccc(Cl)cc2)CC1=O (centres undefined),-4%,49,1,15µM*,x,i
Cc1ccsc1C=Nn1c(-c2n[nH]c3c2CCC3)n[nH]c1=S,x,x,-3,x,x,x
COc1cc(NC(=O)CCc2c(C)nc3nc(-c4cc(OC)cc(OC)c4)nn3c2C)cc(OC)c1,18%,x,-9,i,-4%,i
COc1ccc(Cl)c2sc(N(CCN(C)C)C(=O)CCS(=O)(=O)c3ccc(C)cc3)nc12,1%,u,3,i,-6%,i
COc1ccc(C(=O)COC(=O)c2ccc(NC(=O)c3ccccc3)cc2)cc1,-12%,13,0,15µM*,-22%,i
CCOC(=O)c1ccc(OCCN2C[C@H](O)[C@@H](O)[C@H](O)[C@H]2CO)cc1,x,x,-4,x,x,x
C=CCN1C(C(=O)OC)CN(Cc2cn(Cc3ccc(F)cc3)nn2)CCS1(=O)=O (centres undefined),x,x,-9,x,x,x
CCOC(=O)Nc1ccc(S(=O)(=O)N2CCOCC2)cc1,13%,-19,0,i,1%,i
COc1ccc(-c2sc3ccc(N4CCOCC4)cc3c2C#CCO)cc1,-9%,7,-4,i,16µM*,i
Cc1cccc(NC(=O)C2CCN(S(=O)(=O)c3cccs3)CC2)n1,-20%,-7,3,23µM*,u,i
Cn1ncc2c(O/N=C(\N)c3ccc(C(C)(C)C)cc3)ncnc21,16µM*,30,-19,13µM*,18µM*,u
CN(C)CCCN=c1cc(-c2ccccc2)oc2ccc(Cl)cc12,11%,-86*,3,u,5%,u
CC(C)CN1C(=O)[C@@]2(CC(=O)N(C)C2c2ccccc2)c2cc(-n3cc(C(C)(C)O)nn3)ccc21 (some centres undefined),x,x,-1,x,x,x
Cc1ccc2cc(C3CC(c4ccco4)=NN3S(=O)(=O)c3ccccc3)c(Cl)nc2c1 (centres undefined),-10%,2,0,i,9%,u
SMILES,A549 viability,Giardia kill,PI4K2A block,KB-V1 MDR tox,Nrf2 inh,KB-3-1 cytotox
c1ccc2nc(-c3nc4ccccc4o3)ccc2c1,-2%,u,u,i,x,11µM*
Cc1cccc(OCCCC(=O)Nc2nc3ccccc3[nH]2)c1,-18%,-1,-10,21µM*,u,u
COc1ccc(S(=O)(=O)Nc2ccc3c(c2)n(C)c(=O)n3C)cc1C,-10%,1,-2,i,u,u
Cc1cc(Br)ccc1NC(=O)CN(C)C(=O)CSC(=S)N1CCCC1,4%,2,-4,13µM*,0%,i
O=C(Nc1cccnc1)c1ccc(COc2cc(Cl)ccc2Cl)o1,u,3,-9,23µM*,u,u
O=S(=O)(c1ccccc1)c1nc(NCc2ccccc2)sc1Cl,-4%,9,2,i,u,i
COc1ccc(OC)c(-c2nnc3n2N=C(c2ccc(OC)c(OC)c2)CS3)c1,-5%,-4,0,u,u,u
CCOc1ccc(C2=C(C(=O)CC)Sc3nncn3N2C(=O)CC)cc1,u,x,42,x,x,x
CCc1ccccc1Nc1nn2c(=O)c3ccc(C(=O)NCc4ccc(C)cc4)cc3nc2s1,1%,x,-5,i,13%,2.9µM*
O=C(Cc1ccc([N+](=O)[O-])cc1)N/N=C/c1ccc([N+](=O)[O-])o1,-22%,-89*,-2,u,21µM*,u
O=C1CCC[C@H]2C[C@H](NCCc3ccncc3)CC[C@]23CCCN13,x,x,-2,x,x,x
CCOC(=O)C1=C(C)NC(C)=C(C(=O)OC)C1c1cccc([N+](=O)[O-])c1 (centres undefined),-4%,-13,6,i,-22%,i
Cc1nnc(SCCCN2C(=O)c3ccccc3C2=O)o1,6%,-20,-2,i,4%,i
COc1ccc(S(=O)(=O)N(C)CC(=O)Nc2ccc(C)cc2)cc1OC,2%,-4,-1,u,-4%,i
Cc1ccc(NC(=O)COc2ccccc2)c(NC(=O)c2ccccc2C)c1,-8%,-4,-3,5.8µM*,-1%,i
CCCCCCCC(=O)N/N=C/c1ccc([N+](=O)[O-])o1,-2%,-88*,-1,u,u,i
N#CN1CCC(NC(=O)c2ccc(C(F)(F)F)cc2)CC1,-3%,x,x,x,10%,x
COC(=O)c1cccc(Cn2nc(C)c([N+](=O)[O-])c2C)c1,0%,-10,3,u,u,i
